Measured values published in PubChem BioAssay AID602281 (The Scripps Research Institute Molecular Screening Center, 2012).
Where “and” joins values, the source holds several entries; their conditions need not be identical. Equal values may be shown once. In all, about 360,000 compounds went through this assay and about 2,900 (0.81%) were called active. The sample holds actives, similar compounds and a random draw of the others, so the mix is not that of the screen.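 How the source made its calls: active means inhibition above the mean inhibition across every tested compound plus 3 SD (cut at about 22% in these data); inactive means the rest.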 The source holds several records for some structures; these can differ, active in one and inactive in another.

target: Perilipin-5 (Homo sapiens) + 1-acylglycerol-3-phosphate O-acyltransferase ABHD5 (Homo sapiens) (UniProt Q00G26+Q8WTS1); experiment: blockers of ABHD5 binding to perilipin-5 – cell lysate, split luciferase complementation, luminescence, primary screen (AID 602281);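 further: 0% = DMSO only wells and the 100% control is not disclosed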; details: Split G. princeps luciferase complementation, 4 h, at 4 µM, stronger effect = higher value
Sequence (Q00G26 whole entry, looked up): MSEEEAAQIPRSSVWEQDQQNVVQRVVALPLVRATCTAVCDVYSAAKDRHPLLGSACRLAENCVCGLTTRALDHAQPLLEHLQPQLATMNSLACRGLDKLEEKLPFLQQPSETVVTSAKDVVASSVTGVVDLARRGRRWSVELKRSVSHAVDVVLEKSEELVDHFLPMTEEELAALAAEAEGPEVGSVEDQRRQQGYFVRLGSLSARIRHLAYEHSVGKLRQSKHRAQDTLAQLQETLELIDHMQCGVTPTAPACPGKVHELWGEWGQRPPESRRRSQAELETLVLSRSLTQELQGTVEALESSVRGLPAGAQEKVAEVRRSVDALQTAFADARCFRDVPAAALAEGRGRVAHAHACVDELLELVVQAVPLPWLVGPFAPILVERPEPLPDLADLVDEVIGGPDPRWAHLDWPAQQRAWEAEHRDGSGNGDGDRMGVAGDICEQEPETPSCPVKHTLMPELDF
Sequence (Q8WTS1 whole entry, looked up): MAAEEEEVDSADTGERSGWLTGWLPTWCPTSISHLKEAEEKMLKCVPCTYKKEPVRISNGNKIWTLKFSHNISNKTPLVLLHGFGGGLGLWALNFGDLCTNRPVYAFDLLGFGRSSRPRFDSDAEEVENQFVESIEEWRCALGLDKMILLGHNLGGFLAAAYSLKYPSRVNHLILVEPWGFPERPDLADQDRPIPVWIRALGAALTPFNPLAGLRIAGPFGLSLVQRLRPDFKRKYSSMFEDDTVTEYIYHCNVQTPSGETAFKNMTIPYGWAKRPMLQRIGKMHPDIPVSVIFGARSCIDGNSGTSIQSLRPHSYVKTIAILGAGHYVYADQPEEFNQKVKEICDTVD

Compound | inhibition
CSc1sc(C(=O)NC(=O)NCc2cccnc2)c(C)c1-c1ccon1 | 6.42% (inactive)
CCc1ccc(N(CC(=O)NCc2cccnc2)S(=O)(=O)c2ccccc2)cc1 | 8.86% (inactive)
COc1ccc(C2OC(CCc3ccccc3)Cc3[nH]c(=S)[nH]c(=O)c32)cc1 (configuration not stated) | -6.49% (inactive)
COC(=O)C[C@H]1C=C[C@H](NC(=O)c2ccc(F)cc2)[C@@H](CO)O1 | 7.9% (inactive)
O=C(c1c(F)cccc1F)N1CCN(S(=O)(=O)c2ccc3c(c2)OCCO3)CC1 | -12.9% (inactive)
COc1ccc2c(c1)c(=Cc1ccc(N(C)C)cc1)c1cc(-c3ccccc3)[n+](C)n12 | 30.2% (active)
O=C(NNc1ccccn1)c1ccc(Cl)nc1 | 74% (active)
COC(=O)/C=C\C(=O)Nc1cccc([N+](=O)[O-])c1 | 41% (active)
COC1=NC2=NCCN2C(OC)=N1 | 7.21% (inactive)
CC1=NNC(=O)C1CC(=O)N/N=C/c1ccncc1 (configuration not stated) | 0.97% (inactive)
C=C1C(=O)[C@]23C[C@H]1CCC2[C@@]1(C)C(C[C@@H]3O)[C@](C)(C(=O)O)CC[C@@H]1O (some centres not stated) | 36.1% (active)
Cc1[nH]c2ccccc2c1C(=O)c1cc([C@H](NC(=O)OC(C)(C)C)C(C)C)sc1N | -16.6% (inactive)
CCN(C(=O)COC(=O)c1cc(NS(=O)(=O)c2ccc(Cl)c([N+](=O)[O-])c2)ccc1O)C1CCCCC1 | -3.6% (inactive)
CN(CC(=O)Nc1ccc(F)cc1)CC(=O)Nc1ccc(Cl)c(S(=O)(=O)N2CCOCC2)c1 | 5.71% (inactive)
O=C(CSc1nnc(CNC(=O)c2ccc(F)cc2)o1)Nc1ccc2c(c1)OCO2 | -2.58% (inactive)
COc1ccccc1NC(=O)CC(NCCN(C)C)C(=O)O (configuration not stated) | 0.5% (inactive)
O=C(NCCN1CCN(C(=O)c2cccc([N+](=O)[O-])c2)CC1)C(=O)NCc1ccc(Cl)cc1 | 12.1% (inactive)
Cc1ccc(-n2nc(-c3ccco3)cc2C(=O)NCc2cccnc2)cc1 | 36.3% (active)
COc1ccc(C(=O)/C=C/Nc2ccccn2)cc1 | 0.9% (inactive)
NC(=O)c1nsc(C(=O)N(CC(=O)NCc2ccc(F)cc2)Cc2ccco2)c1N | 36% (active)
CCCCCCN1CCN(C2CN(Cc3cn(CCCCCC)nn3)S(=O)(=O)C2)CC1 (configuration not stated) | -2.61% (inactive)
Cc1ccc(CN2C(=O)CCC2C(=O)NCCCN2CCCCC2C)cc1 (configuration not stated) | 1.42% (inactive)
CCCCN(CC)CCCNC(=O)c1ccc(CSc2nc3ccncc3[nH]2)cc1 | -1.26% (inactive)
O=C(NC1CCCCC1)C(c1cc2ccccc2o1)n1c(=O)c(-c2ccco2)nc2ccccc21 (configuration not stated) | 78.2% (active)
CC1CCN(C(=O)CCc2nnc3ccc(NCc4ccco4)nn23)CC1 | 7.83% (inactive)

Compound | inhibition
C[C@@H](CN1CCC[C@H]1CN1C(N)=NC[C@@H]1Cc1ccccc1)N1C[C@@H](Cc2ccccc2)N(CCCC2CCCC2)C1=N | 34.8% (active)
CCN1CCN(C(=O)Cn2nc(C)n3c(cc4c(OC)cccc43)c2=O)CC1 | 0.48% (inactive)
CCCc1cc(-c2n[nH]c(=S)n2CC)c2ccccc2n1 | -2.69% (inactive)
CN(C)CCCNC(=O)/C=C/c1ccc(OCc2c(F)cccc2Cl)cc1 | 28.6% (active)
Cn1c2ccccc2c2cc(/C=C(\NC(=O)c3ccccc3)C(=O)NCC(=O)O)ccc21 | 4.74% (inactive)
O=C(CN1CCN(c2ccccc2F)CC1)c1ccc2c(c1)OCO2 | 1.72% (inactive)
O=C(CCC(=O)OCC(F)(F)C(F)F)NCc1ccccc1 | -6.31% (inactive)
Cc1ccc(Cc2c(-c3ccco3)nc3ccc(Cl)cn23)cc1 | 54.8% (active)
CCC1CCCCN1C(=S)Nc1ccc(S(=O)(=O)Nc2ncccn2)cc1 (configuration not stated) | -5.25% (inactive)
Oc1c(C(c2ccco2)N2CCC3(CC2)OCCO3)sc2ncnn12 (configuration not stated) | 12.2% (inactive)
Cc1cc(C)cc(N)c1 | -4.69% (inactive)
CCOC(=O)c1nnn(CC(=O)Nc2cccc(F)c2)c1C(=O)OCC | -0.66% (inactive)
CCC(C)CN1C(=O)CSCC1(C)C(=O)NCc1ccccc1 (configuration not stated) | -0.17% (inactive)
CCCC(C(=O)OCCN(CC)CC)(c1ccccc1)c1ccccc1 | 6.21% (inactive)
CCc1ccc(C(=O)CSc2nnc(C)c(=O)[nH]2)cc1 | -3.63% (inactive)
COc1ccc(C2=NO[C@@H]3C(=O)N(Cc4ccccc4)C(=O)[C@H]23)cc1OC | 3.37% (inactive)
c1cc(-c2ccc3[nH]ccc3c2)n2ccnc2c1 | 0.38% (inactive)
O=C(C(Cc1ccccc1)n1cccc1)N1CCN(C2CCCCC2)CC1 (configuration not stated) | 5.03% (inactive)
CSc1ccccc1OCc1cc(C(=O)N2C[C@H]3CC[C@H]2C3)no1 | -0.37% (inactive)
O=C1C(Cl)=C(Oc2ccccc2)C(=O)c2ccccc21 | 84.3% (active)
Cn1c(=S)sc2ccc3ccccc3c21 | 1.97% (inactive)
Cc1nn(C)c(C)c1C(C)NC(=O)c1ccc(OC2CCN(Cc3ccccn3)CC2)cc1 (configuration not stated) | 11.1% (inactive)
Cc1cc2nc(-c3ccc(F)cc3)c(Cc3ccsc3)n2c(C)c1Br | -2.1% (inactive)
CCCCN(Cc1ccccc1)C(=O)C1CCN(Cc2sccc2C)CC1 | 1.95% (inactive)
Cc1ccc(S(=O)(=O)Cn2nnnc2CN2CCN(Cc3ccc4c(c3)OCO4)CC2)cc1 | -0.76% (inactive)

Compound | inhibition
Cc1cc(C)n(CC(C)NCc2c(C(=O)N3CCOCC3)nc3c(C)cccn23)n1 (configuration not stated) | 1.11% (inactive)
CC[C@]12c3[nH]c4cc(CCC(=O)N(C)C)ccc4c3CCN1C(=O)[C@@H](CC(=O)NCCCN(C)C)C[C@@H]2C(=O)N1CCN(C(=O)c2ccco2)CC1 | -4.19% (inactive)
COC(=O)C1(C)NC(c2ccc(C)cc2)C2C(=O)N(c3ccc(F)cc3)C(=O)C21 (configuration not stated) | 4.79% (inactive)
O=C(COC(=O)c1ncc(Cl)c(Cl)c1Cl)NCc1cccs1 | 0.28% (inactive)
c1ccc(CCC2=NCCn3cccc32)cc1 | 16.9% (inactive) and 27.5% (active)
Cc1nnnn1/C(=C\c1ccccc1)C(=O)OCC(=O)N1CC2(C)CC1CC(C)(C)C2 (configuration not stated) | 38.6% (active)
CCc1ccc(-c2cc(C(=O)NN3CCN(C)CC3)c3ccccc3n2)cc1 | 11.1% (inactive)
Cc1cccc(C(=O)Nc2ccc(Oc3cnccn3)cc2)c1 | 3.4% (inactive)
OC(CNCC1CCCO1)Cn1c2ccc(Br)cc2c2cc(Br)ccc21 (configuration not stated) | 27.7% (active)
CC(Sc1nncs1)C(=O)NCc1ccc2c(c1)OCO2 (configuration not stated) | -10.2% (inactive)
O=C(/C=C/c1ccc(OCc2c(F)cccc2Cl)cc1)N1CCOCC1 | -6.95% (inactive)
O=c1cc(O)c(-c2cccc(C(F)(F)F)c2)c(Cl)[nH]1 | 1.03% (inactive)
CCCC/C(C)=N/NC(=O)NC1CCCCC1 | -3.36% (inactive)
Cc1csc(NC(=O)NC2(C(F)(F)F)Oc3ccccc3O2)n1 | 49.8% (active)
O=C(NCCCN1CCOCC1)C1CCCN(S(=O)(=O)N2CCCCC2)C1 (configuration not stated) | -6.18% (inactive)
Cc1ccc(NNC(=O)c2cccs2)cc1Cl | 0.05% (inactive)
CCOC(=O)CSc1nc(C)c(Oc2ccc(Cl)cc2Cl)c(=O)[nH]1 | -1.81% (inactive)
CC1=CC(C)(C)Nc2ccc(OC(=O)CN3C(=O)C4CCCCC4C3=O)cc21 (configuration not stated) | 75% (active)
CCC(O)C1CCN(Cc2cn(-c3ccc(OC)cc3)nc2-c2cccc(F)c2)CC1 (configuration not stated) | 8.4% (inactive)
CC(=O)Nc1ccc(C(=O)/C=C/c2ccc[nH]2)cc1 | 11.6% (inactive)
Nc1nc(NC(=O)/C=C/c2ccccc2)nn1-c1ccccc1 | 3.41% (inactive)
O=C(Cc1ccccc1)N1CCN(S(=O)(=O)c2ccc([N+](=O)[O-])cc2)CC1 | 1.18% (inactive)
O=C(O)c1ccc2c(=O)n3c(nc2c1)/C(=C/c1ccc(Cl)c([N+](=O)[O-])c1)CC3 | 3.3% (inactive)
c1ccc(-c2c[nH]c(-c3ccccc3)c2)cc1 | -5.36% (inactive)
Cc1ccc(CS(=O)(=O)c2ncc(Cl)c(C(=O)Nc3nnc(C)s3)n2)cc1 | 43.2% (active)

Compound | inhibition
COc1ccccc1C1/C(=C(/O)c2ccc(C)cc2)C(=O)C(=O)N1Cc1ccco1 (configuration not stated) | 28.4% (active)
CN(C)CCOc1cccc(Br)c1 | -5.46% (inactive)
COc1cc(/C=C/CNC[C@H]2O[C@@H](n3cnc(C(N)=O)n3)[C@H](O)[C@@H]2O)ccc1O | 9.45% (inactive)
CCOC(=O)[C@]12CCCC=C1N(Cc1ccc3c(c1)OCO3)C(=O)[C@H](CC(=O)N1CCN(C(=O)c3ccco3)CC1)C2 | 5.36% (inactive)
COc1ccc(C2=NOC3(CC(=O)N(c4ccc(Cl)cc4)C3=O)C2)c(OC)c1 (configuration not stated) | 0.13% (inactive)
CC1(C)CC(=O)C=C(c2cccc3c2Oc2ccccc2S3)C1 | -12.2% (inactive)
CCCCc1cc2c(s1)CCCC/C2=N/O | -9.56% (inactive)
Cc1cc(N2CCCC2=O)cc(C)c1S(N)(=O)=O | -1% (inactive)
O=[N+]([O-])c1ccc(S(=O)(=O)Nc2cccc(-c3ccc(N4CCCC4)nn3)c2)cc1 | -6.73% (inactive)
Cc1ccc(Cc2c(-c3ccccc3)nc3ccc(Cl)cn23)cc1 | -3.87% (inactive)
COc1ccc(C2NC(=S)NC3=C2CCc2ccccc23)cc1OC (configuration not stated) | -20.7% (inactive)
NC(=O)c1ccccc1N=Cc1ccc2ccccc2c1 | 2.42% (inactive)
O=C1/C(=C\c2ccc(O)cc2)CCC1CNc1ccc(Cl)cc1 (configuration not stated) | 23.7% (active)
COC(=O)COc1cccc2c(=O)n(CC(=O)NCc3ccccc3)ccc12 | -4.9% (inactive)
COc1ccc(/C(O)=C2/C(=O)C(=O)N(c3nc(C)c(C)s3)C2c2ccco2)cc1 (configuration not stated) | 6.99% (inactive)
Cc1cccc(C)c1NC(=O)N1CC(C)OC(C)C1 (configuration not stated) | 5.67% (inactive)
CCc1ccccc1NC(=O)c1cc(-c2ccc3c(c2)OCO3)on1 | -4.14% (inactive)
COc1ccccc1C(=O)Nc1nc2nc(-c3ccccc3)cc(=O)n2[nH]1 | -1.37% (inactive)
COc1ccccc1-c1sc2ccccc2c1-c1ccc(Br)nc1 | -7.49% (inactive)
Cc1cc(C)nc(NS(=O)(=O)c2ccc(N3C(=O)C4CCCCC4C3=O)cc2)n1 (configuration not stated) | -6.56% (inactive)
CC1(Oc2ccccc2-c2ccno2)CCN(Cc2ccc(-c3ccccc3)o2)C1 (configuration not stated) | 24.9% (active)
Cc1cccc(C=CC(=O)c2ccc(Cl)cc2)c1 | 34.8% (active)
